According to the supplement of paper PMC6555819:

Assays:
Experiment in all cases: PBM binding z-score (relative to random genomic background probes); higher = stronger binding; sequences stand for … in GC…GCGATTGACAGCGTAGAATGAAGG
[1] = test system: FXR:RXRa (NR concentration 270 nM, RXRa partner concentration 90 nM)
Method in brief: (§1)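 The probes on custom Agilent 4×180K protein-binding microarrays were double-stranded, with 34-nt variable regions bearing direct-repeat seeds, single-nucleotide variants, half-site ablations and random human genomic background sequences. Incubation lasted 1 h with ligand-free nuclear receptor dimers in PBS pH 7.4, 2% milk, 0.02% Triton X-100, 1 mM DTT, 0.2 mg/mL BSA and 0.4 mg/ml salmon testes DNA. Antibodies against each partner (one per run) detected bound dimers, and fluorescence scans were regression-normalized. Binding z-scores take the random background probes as reference.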

[2] = test system: LXRa:RXRa (NR concentration 270 nM, RXRa partner concentration 90 nM)
Method in brief: as §1

[3] = test system: LXRa homodimer (NR concentration 270 nM)
Method in brief: as §1

[4] = test system: LXRb:RXRa (NR concentration 270 nM, RXRa partner concentration 90 nM)
Method in brief: as §1

[5] = test system: LXRb homodimer (NR concentration 270 nM)
Method in brief: as §1

[6] = test system: PPARa:RXRa (NR concentration 270 nM, RXRa partner concentration 90 nM)
Method in brief: as §1

[7] = test system: PPARg:RXRa (NR concentration 180 nM, RXRa partner concentration 90 nM)
Method in brief: as §1

[8] = test system: PPARg:RXRa 270nM:90nM, anti-RXR (NR concentration 270 nM, RXRa partner concentration 90 nM)
Method in brief: as §1

[9] = test system: PPARg:RXRa 30nM:10nM, anti-RXR (NR concentration 30 nM, RXRa partner concentration 10 nM)
Method in brief: as §1

[10] = test system: PPARg:RXRa 90nM:30nM, anti-RXR (NR concentration 90 nM, RXRa partner concentration 30 nM)
Method in brief: as §1

[11] = test system: PPARg:RXRa DBDmut IVT, anti-RXR (DBD mutation: RXRa K156A/R161A, NR concentration 270 nM, RXRa partner concentration 90 nM)
Method in brief: as §1

[12] = test system: PPARg:RXRa IVT, anti-PPARg (NR concentration 270 nM, RXRa partner concentration 90 nM)
Method in brief: as §1

[13] = test system: PPARg DBDmut:RXRa IVT, anti-PPARg (DBD mutation: PPARg1 K132A/R137A, NR concentration 270 nM, RXRa partner concentration 90 nM)
Method in brief: as §1

[14] = test system: PPARg DBDmut IVT, anti-PPARg (DBD mutation: PPARg1 K132A/R137A, NR concentration 270 nM)
Method in brief: as §1

[15] = test system: PPARg homodimer (NR concentration 180 nM)
Method in brief: as §1

[16] = test system: PXR:RXRa (NR concentration 270 nM, RXRa partner concentration 90 nM)
Method in brief: as §1

[17] = test system: PXR homodimer (NR concentration 270 nM)
Method in brief: as §1

[18] = test system: RARa:RXR (NR concentration 270 nM, RXRa partner concentration 90 nM)
Method in brief: as §1

[19] = test system: RARa homodimer (NR concentration 270 nM)
Method in brief: as §1

[20] = test system: RARb:RXRa (NR concentration 270 nM, RXRa partner concentration 90 nM)
Method in brief: as §1

Sequence | PBM binding z-score [1] | PBM binding z-score [2] | PBM binding z-score [3] | PBM binding z-score [4] | PBM binding z-score [5] | PBM binding z-score [6] | PBM binding z-score [7] | PBM binding z-score [8] | PBM binding z-score [9] | PBM binding z-score [10] | PBM binding z-score [11] | PBM binding z-score [12] | PBM binding z-score [13] | PBM binding z-score [14] | PBM binding z-score [15] | PBM binding z-score [16] | PBM binding z-score [17] | PBM binding z-score [18] | PBM binding z-score [19] | PBM binding z-score [20]
AGAATGAGGTTATTGAGATCAGGGAATTGCGGTC | 2.32 | 1.71 | 0.125 | 1.34 | -0.146 | 2.79 | 1.67 | 2.07 | 0.258 | 1.31 | 3.5 | 2.93 | 0.606 | 0.563 | 0.709 | 1.57 | 0.864 | 1.84 | 0.342 | 1.63
GCTATTAGATGAAAGGGCAACCGAATGATTCTCG | -0.0836 | 0.345 | 0.21 | 0.469 | -0.27 | 2.46 | 3.72 | 5.46 | 4.56 | 5.76 | 0.363 | 1.35 | 0.246 | 0.212 | 0.834 | 0.424 | -0.122 | 0.795 | 0.15 | 1.94
CCGACTGGTGCATAAGGTTACCATAAGCCAGCCC | 0.236 | 1.78 | 0.0222 | 0.722 | -0.632 | 1.04 | 0.64 | 1.03 | -0.311 | 0.705 | -0.572 | -0.302 | -0.529 | -1.4 | 0.502 | 0.475 | -0.018 | 1.18 | 0.243 | 0.928
CCTAGTTGGTCCAGGTCACACACGCTATAGGTAC | 1.93 | 2.22 | 1.52 | 2.41 | 0.771 | 2.58 | 1.47 | 1.46 | 0.532 | 1.01 | 1.21 | 2.28 | 0.272 | 0.266 | 2.22 | 2.34 | 1.6 | 2.66 | 1.7 | 2.59
ATATGTAGGTTTGCTGGGGTCATTCAGACTAGGC | 3.58 | 3.85 | 1.58 | 4.47 | 1.4 | 4.53 | 2.69 | 3.1 | 0.969 | 2.19 | 3.16 | 3.12 | 1.39 | 1.41 | 1.83 | 5.71 | 7.95 | 4.72 | 1 | 2.53
ACTATTAGTTGACTAAGGGCAACCGATACGACGC | 0.232 | 0.474 | 0.168 | 0.518 | 0.478 | 0.573 | 1.06 | 0.728 | 0.0857 | 0.518 | 0.0727 | 0.783 | 0.688 | 0.819 | 0.638 | 0.652 | 0.92 | 0.766 | 0.98 | 1.53
TCTTGTAGATCAGCAGCTTAAGAAAGCTGGCCAA | -0.0933 | -0.339 | -0.557 | -0.411 | -0.692 | 0.41 | -0.825 | 0.886 | 2.45 | 1.69 | 1.33 | -0.294 | -1.1 | -0.39 | -0.337 | -0.0714 | -0.755 | 0.087 | -0.736 | -0.491
GGGACTGGGGCAAAGCAGGTTACCATAAGGTTGG | 0.776 | 0.705 | 0.405 | 1.24 | 1.22 | 2.6 | 3.59 | 3.37 | 0.646 | 2.33 | 4.85 | 5.97 | 0.631 | 0.017 | 1.03 | 1.21 | 0.82 | 1.18 | -0.119 | 1.39
ATCGAAAGGTCGAAGGTGAGAATACCCACCCGAA | 4.1 | 3.81 | 0.0457 | 2.94 | 0.451 | 4.73 | 4.6 | 4.93 | 2.85 | 4.31 | 0.14 | 2.32 | 0.346 | 0.631 | 1.03 | 3.1 | 0.0633 | 4.65 | 0.941 | 3.83
AATCCAGGGTCACTAGGCCAGAGTAGGTACGAAT | 5.69 | 4.8 | 0.376 | 3.92 | 0.621 | 5.78 | 7.8 | 6.61 | 3.93 | 5.73 | 3.69 | 5.76 | 1.17 | 1.11 | 2.8 | 3.49 | 0.164 | 4.74 | 0.405 | 4.36
TCATATAGGTAATACAGGTGAAAGTCGGCATCTA | 1.2 | 1.54 | 0.569 | 1.2 | 0.365 | 2.06 | 1.67 | 2.61 | 4.12 | 3.5 | 4.2 | 3.48 | 1.31 | 1.86 | 1.33 | 0.888 | 0.728 | 1.34 | 1.98 | 0.83
TCTCGGGGGACACGAAGGTCAGAGCTTTCCAGAG | 2.9 | 2.88 | 0.575 | 4.36 | 6.23 | 3.77 | 1.86 | 3.73 | 3.31 | 3.45 | 2.39 | 3.51 | 2.53 | 5.36 | 2.05 | 3.27 | 1.24 | 3.29 | 0.556 | 3.73
GGAACGAGGGAAAGTTGATAGCAGAGTTTGATGG | -0.31 | -0.575 | -0.354 | -0.799 | -0.711 | -0.252 | 0.626 | 0.9 | 0.276 | 0.845 | 0.0988 | -0.37 | -0.287 | -0.305 | 0.398 | -0.176 | 0.056 | -0.338 | -0.00431 | -0.247
CCGACTGGGGCAAAGGTTAACATACTCAGTACGA | 2.41 | 2.19 | 0.28 | 2.96 | -0.551 | 6.17 | 11.3 | 9.21 | 9.81 | 10.1 | 4.64 | 6.54 | 0.226 | -0.237 | 1.61 | 3.12 | -0.0875 | 4.64 | 0.346 | 2.77
